Measurements from publication PMC10726135, “HNF4α isoforms regulate the circadian balance between carbohydrate and lipid metabolism in the liver”.
In all, about 18,000 sequences were measured (“log2 normalized intensity”: median about 0.36, highest 2% from about 7.3 on). For the sample, the highest values were picked, then their nearest neighbours and some sequences at random.

Molecular target: T1, HNF4alpha8 (COS-7 nuclear extract) (Homo sapiens, UniProt P41235-5 1-452)
T1 sequence: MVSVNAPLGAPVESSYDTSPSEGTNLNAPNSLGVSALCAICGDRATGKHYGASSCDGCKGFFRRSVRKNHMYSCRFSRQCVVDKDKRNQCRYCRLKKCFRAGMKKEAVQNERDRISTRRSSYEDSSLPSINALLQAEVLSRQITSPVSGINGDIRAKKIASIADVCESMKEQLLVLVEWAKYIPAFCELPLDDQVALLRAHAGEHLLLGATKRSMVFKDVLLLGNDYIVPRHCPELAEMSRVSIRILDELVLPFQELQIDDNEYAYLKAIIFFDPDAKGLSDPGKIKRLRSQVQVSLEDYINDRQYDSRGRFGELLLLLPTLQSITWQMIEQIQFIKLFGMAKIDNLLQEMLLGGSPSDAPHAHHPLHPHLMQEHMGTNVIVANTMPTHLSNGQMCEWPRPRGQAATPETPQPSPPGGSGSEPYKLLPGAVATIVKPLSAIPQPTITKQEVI
Test: protein-binding microarray; COS-7 nuclear extract on double-stranded Agilent 4x180k PBM; binding buffer, salt, pH and temperature not given in the material; high values mean tight binding
Conditions: chain copies: 2; label: 3' end of strand 1 on the slide; dsDNA, one strand shown
Procedure, shortened: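 A human HNF4α isoform was expressed in COS-7 cells by transient CaPO4 transfection, and nuclear extracts were prepared. These were applied to a custom Agilent SurePrint G3 4x180k array carrying ~44,000 test sequences in quadruplicate as double-stranded ~60-nt oligonucleotides, and an Agilent G2565CA scanner imaged bound HNF4α at 2-µm resolution. The background-corrected, normalized gProcessedSignal from Agilent software was used as the binding signal.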

| Sequence | binding signal |
| --- | --- |
| CACTTCTGAAAAAAATATTGAACAAAGATTGCCTAGGGAGATTAGAGTATCGGTCGA | 0.276 log2 normalized intensity |
| CACATTCCTAGACCTTTGACCTTTATACCTGCCTAGGGAGATTAGAGTATCGGTCGA | 8.55 log2 normalized intensity |
| AAAAACACCTGGTTCCTTGCAAGATAAGGGGCCTAGGGAGATTAGAGTATCGGTCGA | -0.239 log2 normalized intensity |
| GGCAGGGCCAGATAAAGCAGGTTGTACCTTGCCTAGGGAGATTAGAGTATCGGTCGA | 3.15 log2 normalized intensity |
| GGTCTGTTTGTGAAACAGTGGGCAATATGAGCCTAGGGAGATTAGAGTATCGGTCGA | 1.18 log2 normalized intensity |
| ATTTTTCCCTTTGATATTTATCAAGATGAAGCCTAGGGAGATTAGAGTATCGGTCGA | 0.842 log2 normalized intensity |
| TCAGAGCTTGAAAAGTCTTTCTGCCAAAGTGCCTAGGGAGATTAGAGTATCGGTCGA | 0.513 log2 normalized intensity |
| GCCACATCCTGTCTCCTTTAACCTTCATTCGCCTAGGGAGATTAGAGTATCGGTCGA | 1.97 log2 normalized intensity |
| GGAGGACTTTGGAATGGCAGTGCTTGTCCAGCCTAGGGAGATTAGAGTATCGGTCGA | 2.52 log2 normalized intensity |
| TTAAGATTTGACCCTTGGCCAGGTGCAGTGGCCTAGGGAGATTAGAGTATCGGTCGA | 5.41 log2 normalized intensity |
| CAAGTTGCAGGGATGGACTTTAATCTCCAAGCCTAGGGAGATTAGAGTATCGGTCGA | 5.83 log2 normalized intensity |
| CCCAAGATGGATTGGGTCCACACATTCCTAGCCTAGGGAGATTAGAGTATCGGTCGA | 0.829 log2 normalized intensity |
| AGGTCATGCATAGAAGTATGTCTGGGATTTGCCTAGGGAGATTAGAGTATCGGTCGA | 0.935 log2 normalized intensity |
| GACTTTGGTTGGATTTCTTGGCTTCTCTTGGCCTAGGGAGATTAGAGTATCGGTCGA | 0.989 log2 normalized intensity |
| AAGCAAACAAAACACGGACTTTGAAGCTCCGCCTAGGGAGATTAGAGTATCGGTCGA | 3 log2 normalized intensity |
| CCTGAGGTGTGAGAGGGCAAAGGTCACAGCGCCTAGGGAGATTAGAGTATCGGTCGA | 8.73 log2 normalized intensity |
| TTTGTGATTACATTGAGTCCACTGAGATCAGCCTAGGGAGATTAGAGTATCGGTCGA | 1.91 log2 normalized intensity |
| GTCAAACAAAAGAAAATGTGCCCTTTGGACGCCTAGGGAGATTAGAGTATCGGTCGA | 7.26 log2 normalized intensity |
| ATGCAAAGCCCTGGCTGACCTTTAGCCTGGGCCTAGGGAGATTAGAGTATCGGTCGA | 7.69 log2 normalized intensity |
| CTTTGATAGCCAAGCCAACCAGGAGAATTTGCCTAGGGAGATTAGAGTATCGGTCGA | 2.31 log2 normalized intensity |
| CTAAGAGATTTGAATATGTACATGGACTTTGCCTAGGGAGATTAGAGTATCGGTCGA | 6.92 log2 normalized intensity |
| ACAGAAGAAGGAAAAGGCCTGACCTTTGCCGCCTAGGGAGATTAGAGTATCGGTCGA | 5.58 log2 normalized intensity |

| Sequence | binding signal |
| --- | --- |
| GCCTGCCCTTCGCTCCCCGACCTCCTGCTGGCCTAGGGAGATTAGAGTATCGGTCGA | 2.62 log2 normalized intensity |
| TCCAACCTGTTCTTTTGAGCTGTGGTTAAGGCCTAGGGAGATTAGAGTATCGGTCGA | 1.73 log2 normalized intensity |
| CTAATGGAGAGGATGGGGACAAAGGTCAAGGCCTAGGGAGATTAGAGTATCGGTCGA | 8.12 log2 normalized intensity |
| CCTGCAAGGACAAAGGTCATGTTTTCAAACGCCTAGGGAGATTAGAGTATCGGTCGA | 6.34 log2 normalized intensity |
| CACTCTGGTGCCCTCTGAGTGTTTGACCTTGCCTAGGGAGATTAGAGTATCGGTCGA | 5.61 log2 normalized intensity |
| AAATGTACTGGATATAGCCAGATGTCCTTTGCCTAGGGAGATTAGAGTATCGGTCGA | 2.37 log2 normalized intensity |
| TTTTGATCAAGGAGGACTTTGGAATGGCAGGCCTAGGGAGATTAGAGTATCGGTCGA | 4.79 log2 normalized intensity |
| AGAGGACAGAAGAAGGAAAAGGCCTGACCTGCCTAGGGAGATTAGAGTATCGGTCGA | 1.07 log2 normalized intensity |
| GAGCTCAGTCACAGCAGTGGACTTTGACCTGCCTAGGGAGATTAGAGTATCGGTCGA | 11.7 log2 normalized intensity |
| AGTGGTTTCAAGGTGACCCCACGGAGCTGCGCCTAGGGAGATTAGAGTATCGGTCGA | 3 log2 normalized intensity |
| CTGCCACATTTTTATCCTTTTTTGAAGGTTGCCTAGGGAGATTAGAGTATCGGTCGA | 2 log2 normalized intensity |
| GCCTAAGCAGGGCTAGACTTTAACCCCCTTGCCTAGGGAGATTAGAGTATCGGTCGA | 6.24 log2 normalized intensity |
| TTTAAAAACTTATCTTGTGACCTTTGACTCGCCTAGGGAGATTAGAGTATCGGTCGA | 8.96 log2 normalized intensity |
| AGTCTCAAAGGTCAGATGACAGAATTGGTCGCCTAGGGAGATTAGAGTATCGGTCGA | 4.15 log2 normalized intensity |
| ACTTTGGACCTTTGTGTGTGTGTGTGTGTGGCCTAGGGAGATTAGAGTATCGGTCGA | 3.49 log2 normalized intensity |
| GCAAACCTACCTGAACTTTGCCCCAGAGGAGCCTAGGGAGATTAGAGTATCGGTCGA | 6.74 log2 normalized intensity |
| TTCCTGAAGATCGCAGACTTTGGACTCTGCGCCTAGGGAGATTAGAGTATCGGTCGA | 8.57 log2 normalized intensity |
| GAGTTGGAGAAGAGCAAAGATCATCTGGTGGCCTAGGGAGATTAGAGTATCGGTCGA | 1.45 log2 normalized intensity |
| CCTAAACCTGCAAACCTTTGACCTTTCCATGCCTAGGGAGATTAGAGTATCGGTCGA | 6.22 log2 normalized intensity |
| TCTGACCAGGCTGATTTAGCTATTTGACCTGCCTAGGGAGATTAGAGTATCGGTCGA | 4.7 log2 normalized intensity |
| TTGACCTTTGGCCAAGGGCAGTGTTTGCCCGCCTAGGGAGATTAGAGTATCGGTCGA | 6.36 log2 normalized intensity |
